Screens as filed in PubChem BioAssay.
BJeLR lethal: BJeLR cell viability loss | BJeLR (HRASV12) viability, CellTiter-Glo ATP luminescence, 48 h | inhibition, % (no concentration beside the values) | 300,000 compounds, 0.17% hits; in the data active = inhibition above about 50%
PriA SSB inh: inhibitors of Klebsiella pneumoniae PriA binding to SSB C-terminal tail. AlphaScreen SSBct-PriA binding, biotinylated peptide. inhibition, % at 33 µM. 430,000 compounds, 0.6% hits. AID 1272365; in the data active = inhibition mostly above about 37%, no sharp cut-off; inactive = mostly below about 20%;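 also: plate controls were negative control peptide for no effect and reference peptide for full effect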
SARS 3CLpro inh: SARS-CoV 3CLpro protease inhibition | P0C6X7 | recombinant SARS-CoV 3CLpro, quenched FRET peptide cleavage | inhibition, % at 6 µM | 290,000 compounds, 0.14% hits; in the data active = inhibition above about 12%
Active calls of the source: *; ! = not active in a repeat. An excerpt weighted towards active compounds, which were near 0.78% of everything screened.

For CCC(C)Nc1c([N+](=O)[O-])cc(C(C)(C)C)cc1[N+](=O)[O-] (stereo unspecified) the results were PriA SSB inh 117*.
Screening CC(C)c1ccc(Nc2cc(=O)n(C3CCCCC3)c(=O)[nH]2)cc1 returned PriA SSB inh 3.
For O=C(Nc1nc(-c2ccccc2)cs1)c1cccs1 the results were BJeLR lethal 4, PriA SSB inh -10 and SARS 3CLpro inh -2.
Screening CCOc1ccc(NC(=O)Cn2nc3c(Sc4cccc(F)c4)nccn3c2=O)cc1 returned PriA SSB inh -2.
For CCCNc1nc(SC)nc2c1cnn2CCNC(=O)c1c(-c2ccccc2Cl)noc1C the results were PriA SSB inh 62*.
For CC(=O)Nc1cccc(NC(=S)Nc2cccc3ccccc23)c1 the results were BJeLR lethal -9, PriA SSB inh 20 and SARS 3CLpro inh 2.
O=C(NCCc1ccncc1)[C@H]1CCc2nc[nH]c2C1 was read as PriA SSB inh -16.
`Cc1c(-n2c(-c3ccccc3)csc2=NC(=O)c2ccccc2)c(=O)n(-c2ccccc2)n1C` gave PriA SSB inh 44*.
CC(=NNC(=O)c1ccc(Cl)cc1)c1ccccn1 was read as PriA SSB inh 45*.
O=C(C1c2ccccc2Oc2ccccc21)N1CCCSCC1CN1CCOCC1 (stereo unspecified) was read as PriA SSB inh -1.
`COC(=O)CSC1CCN(C(=O)c2ccc3nccc(C)c3c2)C1` (stereo unspecified) gave PriA SSB inh -4.
For CCC(=O)Nc1c(C#N)c2nc3ccccc3nc2n1-c1ccc(C)cc1 the results were PriA SSB inh 17.
CC(=O)Nc1ccc(S(=O)(=O)Nc2cccc3cccnc23)cc1 was read as BJeLR lethal -1, PriA SSB inh 3 and SARS 3CLpro inh 2.
COc1ccc(-c2cn3c(C)c(C(=O)N(Cc4ccccc4)c4ccccc4)sc3n2)cc1 was read as PriA SSB inh 12.
O=C(NC1CCCCC1)C(c1ccco1)N(Cc1cccs1)C(=O)Cn1nnc2ccccc21 (stereo unspecified) was read as PriA SSB inh -1 and SARS 3CLpro inh -2.
Screening O=C(Cn1cnc2ccccc2c1=O)N1CCC(COCc2ccc(Cl)cc2)CC1 returned PriA SSB inh -12.
`COc1ccc(/C=N/NC(=S)Nc2ccccc2[N+](=O)[O-])cc1O` gave BJeLR lethal 23 and SARS 3CLpro inh -9.
Screening c1ccc(-c2nc3ccccc3o2)nc1 returned BJeLR lethal 3, PriA SSB inh 1 and SARS 3CLpro inh 1.
CC1CCN(S(=O)(=O)c2ccc3c(c2)C(=NO)c2cc(S(=O)(=O)N4CCC(C)CC4)ccc2-3)CC1 was read as PriA SSB inh -21 and SARS 3CLpro inh -3.
For COc1cccc(C(=O)NCC(c2ccc(F)cc2)N2CCOCC2)c1OC (stereo unspecified) the results were PriA SSB inh -3.
Screening O=C(Nc1nc(-c2ccccn2)cs1)C1CCCC1 returned BJeLR lethal 4, PriA SSB inh 14 and SARS 3CLpro inh -3.
For Clc1cc2c(c3ncccc13)OCN(Cc1ccccc1)C2 the results were PriA SSB inh 89*.
For O=C(NCCn1cnc2ccsc2c1=O)c1cc(C2CC2)on1 the results were PriA SSB inh 38*.
For COCCNC(=O)C(c1ccncc1)N(Cc1ccccc1)C(=O)Cn1nnc2ccccc21 (stereo unspecified) the results were BJeLR lethal 4, PriA SSB inh -15 and SARS 3CLpro inh 2.
For C#CCn1c(=NC(=O)CSCC(=O)NC2CCCCC2)sc2ccccc21 the results were PriA SSB inh 43*.
For CN(C)c1ccc(N=Nc2cccc(F)c2)cc1 the results were BJeLR lethal -3, PriA SSB inh 32 and SARS 3CLpro inh -2.
For Cc1cccc(NC(=O)NCCc2ccc3c(c2)CCCN3C)c1 the results were PriA SSB inh 56*.
`COc1ccc(Br)cc1C1NC(=O)NC(C)=C1C(=O)N(C)C` (stereo unspecified) gave BJeLR lethal -2, PriA SSB inh -5 and SARS 3CLpro inh 5.
Screening O=C(NCCn1ccn2nccc12)C1c2ccccc2Oc2ccccc21 returned PriA SSB inh -13.
Screening NNc1nc(Nc2ccccc2)nc(Nc2ccccc2)n1 returned BJeLR lethal -1, PriA SSB inh 49* and SARS 3CLpro inh 1.
CC(C)(C)c1ccc(-c2nnc3sc(-c4ccccn4)nn23)cc1 was read as BJeLR lethal -7, PriA SSB inh 46* and SARS 3CLpro inh 3.
`COC(CNC(=O)Nc1ccc(Cl)c(Cl)c1)c1ccsc1` (stereo unspecified) gave PriA SSB inh -11.
For CC1(C)COc2cc(NS(=O)(=O)c3ccc4ccccc4c3)ccc2NC1=O the results were PriA SSB inh 0.
`O=C(Cc1ccc(F)cc1)NCCS(=O)(=O)N1CCN(c2cccc(Cl)c2)CC1` gave BJeLR lethal 0 and PriA SSB inh 38*.
`CCN1CCN(c2nc(-c3ccccn3)nc3ccccc23)CC1` gave BJeLR lethal 0, PriA SSB inh -8 and SARS 3CLpro inh 0.
COc1ccc2nc(C)cc(N/N=C/c3cccc(OC)c3O)c2c1 was read as BJeLR lethal -8 and SARS 3CLpro inh -26.
`O=S(=O)(N=C(Nc1cccc2ccccc12)c1ccccc1)c1ccc(F)cc1` gave PriA SSB inh -11.
For Brc1ccc2c(c1)C(c1cccnc1)=NNC(c1cccs1)=N2 the results were BJeLR lethal -17, PriA SSB inh 53* and SARS 3CLpro inh 1.
`COc1cc(S(=O)(=O)NCCc2c(C)[nH]c3ccc(OC(F)(F)F)cc23)ccc1Cl` gave PriA SSB inh 4.
O=S(=O)(Nc1cccc2cccnc12)c1ccccc1 was read as BJeLR lethal 74*, PriA SSB inh -4 and SARS 3CLpro inh -3.
`Fc1ccc(-[n+]2nc(Nc3ccccc3)sc2-c2c(Cl)cccc2Cl)cc1` gave BJeLR lethal 10, PriA SSB inh 46* and SARS 3CLpro inh -4.
Screening CC(C)(C)c1cc(Br)cc(Br)c1O returned PriA SSB inh 4.
Screening CC(=NNC(=O)c1ccc(Cl)c(Cl)c1)c1ccccn1 returned PriA SSB inh -6.
CCn1nccc1C(=O)N=c1sc2cc(C)cc(C)c2n1C was read as PriA SSB inh -22.
c1ccc(-c2nn3c(-c4ccncc4)nnc3s2)nc1 was read as PriA SSB inh 59*.
Screening Cc1ccc(Cc2nnc(NC(=O)C3=COCCO3)o2)cc1 returned PriA SSB inh -12.
`O=[N+]([O-])c1ccc(N2CCCC2)cc1N1CCCC1` gave BJeLR lethal -16, PriA SSB inh 47* and SARS 3CLpro inh -6.
For COc1ccc(CCNC(=O)NC[C@@](C)(O)CCSC)cc1 the results were PriA SSB inh -16.
Screening CCOC(=O)c1ccc(NC(=O)/C(C#N)=C/c2ccc(-c3ccccc3Br)o2)cc1 returned PriA SSB inh -7.
COc1ccccc1CNC(=O)CSc1ccc(-c2sc(-c3cccnc3)nc2C)nn1 was read as PriA SSB inh 2.
For Cn1nc(CNC(=O)c2cnc3ccccc3n2)cc1C1CC1 the results were PriA SSB inh -6.
Screening COc1cc(=O)n(-c2ccccc2)cc1C(=O)NCCc1cccs1 returned PriA SSB inh -10.
